Compound activity from PubChem BioAssay.
CHX counter: affects cycloheximide protein synthesis inhibition readout, counter-screen | cell reporter, cycloheximide protein synthesis inhibition counterscreen | max response, % | actives 12% (n = 300,000); in the data active means max response mostly above about 13%, no sharp cut-off; inactive means mostly below about 14%; further: read at 38.3 µM for the half of the compounds with a filed dose
NS1 function inh: inhibitors of influenza NS1 protein function; actives 0.4% (n = 270,000); Potency, µM (highest dose often 46.1 µM); calls by dose curve; further: actives are rising curves; nearly all actives have a fitted effect of over 50% in size
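In this qHTS, NS1 from influenza A is expressed in budding yeast, where it slows growth. Cells are switched from glucose to 2% galactose medium (pH 6.0, -URA), treated with compound, and growth recovery is read at OD600.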
Pf growth 48h: P. falciparum growth inhibition at 48 hours (one generation); P. falciparum luciferase growth in erythrocytes, 48 h; actives 5.9% (n = 310,000); AID 504832; Potency, µM (top dose mostly 28.7 µM), hits mostly inhibitors
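In quantitative HTS format, infected erythrocytes bearing luciferase-reporter parasites were treated for a single generation at 37 C. Luminescence after adding detection reagent served as the growth measure.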
Pf growth 96h: inhibits malaria parasite growth, 96 h | P. falciparum luciferase reporter growth, 96 h | Potency, µM (top dose mostly 28.7 µM), actives largely listed as inhibitors | actives 6.9% (n = 320,000)
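Plates of compound plus infected erythrocytes (2% hematocrit, 0.05% parasitemia final) incubate 96 hours, 37 C, 5% CO2. Detection reagent added; reduced luminescence from the parasites' luciferase reporter flags inhibition.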
Shiga inhibitor: inhibitors of Shiga toxin in Vero cells; Vero cells, Shiga toxin protein synthesis inhibition reporter; inhibition, % at 38.7 µM; actives 9.2% (n = 290,000); AID 2315; in the data active means inhibition mostly above about 28%, no sharp cut-off; inactive means mostly below about 43%
Sm TGR inh: inhibitors of Schistosoma mansoni thioredoxin glutathione reductase. Potency, µM (titrated, usually from 114 µM), actives largely listed as inhibitors. purified TGR, DTNB reduction, TNB absorbance 405 nm. actives 3% (n = 360,000). Q962Y6. AID 485364; further: nearly all actives have a fitted effect of over 60% in size
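Kinetic colorimetric format: TGR-catalysed, NADPH-driven DTNB reduction monitored via TNB absorbance. Enzyme dispensed at 20 nM; compound exposure 15 min at room temperature before reaction start.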
Of the large screens only hits and unclear results are named; the others gave an inactive call. The list is not random: actives were taken first. Their share in the collection is about 21%. Unless noted, the call rests on the fitted dose curve; in most records, active means well fitted curve in the direction sought with a large enough effect; inconclusive means small, poorly fitted or top-dose-only effect, or another doubt; inactive means no such curve, though single readings can be large; an effect the other way counts as inactive or inconclusive.

Cc1cc(C)c2c(-n3cccc3)c(C(=O)NCCc3ccccc3)sc2n1	none (no result: CHX counter, NS1 function inh, Pf growth 48h, Pf growth 96h, Shiga inhibitor)
COc1ccc(-c2nnc(SCC(=O)N3CCOCC3)o2)cc1OC	Pf growth 96h 12µM
Cc1ccc(Nc2ncnc3c2oc2ccccc23)cc1	CHX counter 45 (no result: Pf growth 48h)
C#CCOCCOCCOCCNc1nc(N2CCOCC2)nc(N2CCN(C(=O)CCCCCCCCCCNC(=O)[C@H]([C@@H](C)CC)n3cc(CCCCN=C(N)N)nn3)CC2)n1	Pf growth 48h 0.37µM, Pf growth 96h 0.52µM (no result: CHX counter, NS1 function inh, Shiga inhibitor)
COc1cccc(NC(=O)C2C3C=CC4(O3)C2C(=O)N(CCCN2CCCCC2)C4C(=O)NC2CCCCC2)c1 (stereo unspecified)	Pf growth 96h inconclusive
COc1ccc(NC(=S)N2CCCC2)cc1	none
Cc1ccc2nc(C(F)C(F)(F)F)[nH]c2c1 (stereo unspecified)	CHX counter 21.6, Pf growth 96h inconclusive, Shiga inhibitor 44.0
Cc1ccc(OCc2nc(C#N)c(N3CCCCC3)o2)cc1	CHX counter 18, Pf growth 48h inconclusive
CC(NC(=O)c1ccccc1F)c1nnc(SCC(=O)NC2=NCCS2)n1C (stereo unspecified)	none
CCCCC(CC)CNC(=O)CCS(=O)(=O)c1cccc2nsnc12 (stereo unspecified)	none
CCc1nc2ccc(C(=O)NCCc3ccc(SC)cc3)cc2nc1CC	none (no result: CHX counter, NS1 function inh, Pf growth 48h, Pf growth 96h, Shiga inhibitor)
O=C(COC(=O)c1ccccc1C(=O)N1CCN(c2ccccc2)CC1)Nc1ccccc1	Pf growth 48h 4.15µM
N#CCCOC1(C#CCN2CCCC2)CCCCC1	Pf growth 96h inconclusive
CC(=O)N1CCCN(Cc2cn(-c3ccc(C)cc3)nc2-c2ccc(F)cc2)CC1	Pf growth 48h inconclusive
CCc1cc2c(cc3c(=O)n(CC(=O)NC4CCCCC4)nc(CC)n32)s1	none (no result: CHX counter, NS1 function inh, Pf growth 48h, Pf growth 96h, Shiga inhibitor)
CCOC(=O)c1c(C)nc2sc(C(=O)Nc3ccccc3)c(N)c2c1-c1ccc(OC)cc1	Pf growth 48h inconclusive
O=C(CSc1nc2c([nH]c3ccccc32)c(=O)n1-c1ccccc1)N1CCCc2ccccc21	none (no result: CHX counter, NS1 function inh, Pf growth 48h, Pf growth 96h, Shiga inhibitor)
O=C(NC1(C(F)(F)F)Oc2ccccc2O1)N1CCCC1	Sm TGR inh 40µM
CCC(=O)Nc1ccc(NC(=S)NC(=O)/C=C/c2ccco2)cc1	Sm TGR inh 28µM (no result: Shiga inhibitor)
CCCN1CCN(CCCNC(=O)c2ccc3c(c2)sc2nc(-c4ccc(C)cc4)cn23)CC1	none (no result: CHX counter, NS1 function inh, Pf growth 48h, Pf growth 96h, Shiga inhibitor)
COc1ccc(NC(=O)C(C)Oc2ccc(/C(C)=N\O)cc2)cc1 (stereo unspecified)	Pf growth 48h inconclusive
CSc1nc(N)nc(-c2cccs2)c1C#N	none
CC(=O)c1ccc(NC(=O)NC2CCCc3ccccc32)cc1 (stereo unspecified)	none
Cc1cc(NC(=O)c2ccc(F)cc2F)n(-c2nc3ccccc3[nH]2)n1	none
CCOc1ccc(N(C(=O)c2cnsn2)C(C(=O)NC2CCCCC2)c2ccncc2)cc1 (stereo unspecified)	Pf growth 48h inconclusive, Pf growth 96h 1.2µM
CCOC(=O)c1ccc(N)cc1	none (no result: CHX counter, NS1 function inh, Shiga inhibitor)
Cc1ccc(C)c(CN2CCC(n3nnc4cc(F)ccc43)CC2)c1	Pf growth 48h 8.3µM, Pf growth 96h 13µM
COc1ccc(NC(=O)C2CCC(CNS(=O)(=O)c3cccs3)CC2)cc1OC (stereo unspecified)	Pf growth 48h inconclusive (no result: NS1 function inh)
CN1/C(=C\C=C(C#N)C#N)C(C)(C)c2ccccc21	Pf growth 96h inconclusive (no result: NS1 function inh)
CCN(CC)C(=O)Cn1cc(C(=O)C2CC2)c2ccccc21	none
Cc1onc(C(=O)NN)c1C(=O)Nc1ncc(C(F)(F)F)cc1Cl	none (no result: NS1 function inh)
NC(=O)C1CCN(C(=O)CNC(=O)c2ccccc2)CC1	Pf growth 48h inconclusive
CCCCC(=O)Nc1nc2ccc3nc(C)sc3c2s1	Pf growth 48h inconclusive, Pf growth 96h 10µM
CCN(CC)S(=O)(=O)c1cc(NC(=O)CNc2cccc(S(=O)(=O)N3CCOCC3)c2)ccc1C	Pf growth 48h inconclusive, Pf growth 96h inconclusive (no result: CHX counter, NS1 function inh, Shiga inhibitor)
COc1ccc(Nc2nc(N)c([N+](=O)[O-])c(NC3CCCCC3)n2)cc1	Pf growth 48h inconclusive, Pf growth 96h 10.4µM
O=S(=O)(c1cc(Cl)ccc1Cl)n1ccnc1	none
Cc1ccc(S(=O)(=O)N2CCN(C(=O)c3cccs3)CC2)c(C)c1	none (no result: NS1 function inh)
CCc1cc(CNC(=O)c2ccc(OC3CCN(CCc4ccccc4)CC3)cc2)on1	Pf growth 48h inconclusive, Pf growth 96h inconclusive
CN(C)S(=O)(=O)Oc1ccc(C(=O)Nc2ccc([N+](=O)[O-])cc2)cc1	none (no result: NS1 function inh)
O=C(COC(=O)C1=COCCO1)Nc1ccc([N+](=O)[O-])cc1C(F)(F)F	none (no result: CHX counter, NS1 function inh, Shiga inhibitor)
O=C(CSc1ccsc1[N+](=O)[O-])Nc1cccc(F)c1	CHX counter 21, Sm TGR inh inconclusive (no result: NS1 function inh)
C=Cn1ccnc1P(=S)(c1ccc2c(c1)c1ccccc1n2CC)c1nccn1C=C	Pf growth 48h 2.94µM
O=C(/C=C/NNC(=O)c1ccccc1O)c1ccccc1	CHX counter 32 (no result: Shiga inhibitor)
COc1cccc(N2CC(C(=O)NNC(=O)c3ccc(Cl)cc3)CC2=O)c1 (stereo unspecified)	Pf growth 96h 5.86µM
O=C(Nc1ccc(Cl)cn1)C1COc2ccccc2O1 (stereo unspecified)	CHX counter 28.8, Pf growth 48h inconclusive, Shiga inhibitor 51.0
COc1ccc(OC)c(Nc2nc(-c3sc(NC(=O)c4ccccc4)nc3C)cs2)c1	Pf growth 48h inconclusive
C=CCN(CC=C)CC(O)CN(c1cc([N+](=O)[O-])ccc1OC)S(=O)(=O)c1ccccc1 (stereo unspecified)	Pf growth 48h inconclusive
CCCOc1ccccc1N/C(=N/c1nc(C)cc(C)n1)NC(=O)COc1ccc(OC)cc1	Pf growth 96h 4.7µM (no result: Pf growth 48h)
CCC(=O)Nc1cccc(-c2nnc(-c3cccc(NC(=O)CC)c3)o2)c1	Pf growth 48h 5.2µM, Pf growth 96h 1.2µM
CCOc1ccc(N(CC(=O)N/N=C/c2ccccn2)S(=O)(=O)c2ccc(Cl)cc2)cc1	Pf growth 48h inconclusive, Pf growth 96h inconclusive
Cc1c(-c2ccccn2)c(=O)[nH]n1-c1ccc(F)cc1	CHX counter 27.8
O=C(O)c1ccc(N2CCS(=O)(=O)CC2)cc1	Pf growth 96h inconclusive (no result: NS1 function inh)
COc1cc(CN2CCC(Cc3ccccc3)CC2)cc(OC)c1OC	Pf growth 48h inconclusive, Pf growth 96h 9.3µM
O=C1CC(C(=O)N2CCCc3ccccc32)CN1c1ccc(Cl)cc1 (stereo unspecified)	CHX counter 39, Pf growth 96h inconclusive
CC(C)(C)NCCOCCOc1ccccc1-c1ccccc1	Pf growth 48h inconclusive, Pf growth 96h 3.7µM
